Reference: PubChem BioAssay AID1159580 (chemical genetic matrix, 2015)
Out of some 5,500 compounds screened, about 2,000 (36%) were called active. Inconclusive results (about 18%) are left out. Rule as the data show it: active = normalized growth mostly below about 0.91 (no sharp cut-off); inconclusive = no clear call, values can overlap the other calls; inactive = mostly above about 0.92. Some of the results follow.

Experiment: chemical genetic growth profiling, strain panel (AID 1159580);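 also: tested at 20 µM; growth read once vehicle control cultures reached saturation at 30 °C; 1 = growth at the plate median or of vehicle wells; lower values mean less growth of the strain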
Conditions: S. cerevisiae deletion strains, growth OD
[1] = locus YHR030C, strain SLT2, active compounds read low
[2] = locus YJL095W, strain BCK1, active compounds read low

Measured: normalized growth

COc1cc2oc3cc(OC)c(OC)c(CC=C(C)C)c3c(=O)c2c(O)c1CC=C(C)C
inactive: [1] 0.981 | locus YHR079C, strain IRE1, active compounds read low 0.988 | [2] 0.971 | locus YJR066W, strain TOR1, active compounds read low 0.934 | locus YLR113W, strain HOG1, active compounds read low 0.958 | locus YNL183C, strain NPR1, active compounds read low 0.919 | locus YOR231W, strain MKK1, active compounds read low 0.981 | locus YPL256C, strain CLN2, active compounds read low 0.992

Cc1cc(=O)c2c(O)cc(O)c(C)c2o1
inactive: locus YAL021C, strain ccr4, active compounds read low 0.976 | locus YAL026C, strain drs2, active compounds read low 0.926 | locus YAL030W, strain snc1, active compounds read low 0.954 | locus YBL061C, strain skt5, active compounds read low 0.951 | locus YBR009C, strain hhf1, active compounds read low 0.953 | locus YBR021W, strain FUR4, active compounds read low 0.995 | locus YBR023C, strain chs3, active compounds read low 0.936 | locus YBR171W, strain sec66, active compounds read low 0.921 | locus YBR229C, strain ROT2, active compounds read low 0.987 | locus YBR231C, strain swc5, active compounds read low 0.924 | locus YBR279W, strain paf1, active compounds read low 0.946 | locus YCL011C, strain gbp2, active compounds read low 0.951 | locus YCL016C, strain dcc1, active compounds read low 0.937 | locus YCL029C, strain bik1, active compounds read low 0.994 | locus YCL061C, strain MRC1, active compounds read low 0.938 | locus YCL069W, strain vba3, active compounds read low 0.982 | locus YCR088W, strain abp1, active compounds read low 0.965 | locus YDL005C, strain med2, active compounds read low 0.963 | locus YDL035C, strain GPR1, active compounds read low 1.02 | locus YDL040C, strain nat1, active compounds read low 0.979 | locus YDL074C, strain BRE1, active compounds read low 1.02 | locus YDL101C, strain DUN1, active compounds read low 0.975 | locus YDL134C, strain PPH21, active compounds read low 0.996 | locus YDL185W, strain tfp1, active compounds read low 0.962 | locus YDL192W, strain arf1, active compounds read low 0.988 | locus YDR001C, strain nth1, active compounds read low 0.959 | locus YDR069C, strain doa4, active compounds read low 0.962 | locus YDR101C, strain arx1, active compounds read low 1.01 | locus YDR159W, strain sac3, active compounds read low 0.907 | locus YDR162C, strain NBP2, active compounds read low 1.03 | locus YDR297W, strain sur2, active compounds read low 0.966 | locus YDR318W, strain mcm21, active compounds read low 0.988 | locus YDR334W, strain swr1, active compounds read low 0.951 | locus YDR388W, active compounds read low 0.98 | locus YDR392W, strain spt3, active compounds read low 0.753 | locus YDR502C, strain sam2, active compounds read low 0.977 | locus YEL003W, strain gim4, active compounds read low 0.95 | locus YEL037C, strain rad23, active compounds read low 0.961 | locus YEL061C, strain CIN8 (second series), active compounds read low 0.943 | locus YEL061C, strain CIN8, active compounds read low 0.993 | locus YER015W, strain faa2, active compounds read low 0.95 | locus YER016W, strain bim1, active compounds read low 0.937 | locus YER110C, active compounds read low 0.968 | locus YER111C, strain swi4, active compounds read low 0.934 | locus YER155C, strain BEM2, active compounds read low 0.987 | locus YER167W, strain BCK2, active compounds read low 1 | locus YFR010W, strain ubp6, active compounds read low 0.942 | locus YGL078C, strain dbp3, active compounds read low 0.965 | locus YGL086W, strain mad1, active compounds read low 1 | locus YGL167C, strain pmr1, active compounds read low 0.936 | locus YGL173C, strain kem1, active compounds read low 0.946 | locus YGL227W, strain vid30, active compounds read low 0.957 | locus YGL240W, strain doc1, active compounds read low 0.931 | locus YGL248W, strain PDE1, active compounds read low 0.995 | locus YGL253W, strain hxk2, active compounds read low 0.962 | locus YGR078C, strain PAC10, active compounds read low 0.985 | locus YGR135W, strain pre9, active compounds read low 0.965 | locus YGR229C, strain SMI1, active compounds read low 1.01 | locus YGR252W, strain gcn5, active compounds read low 1.03 | locus YHR013C, strain ard1, active compounds read low 1.05 | locus YHR027C, strain rpn1, active compounds read low 0.964 | [1] 0.996 | locus YHR079C, strain IRE1 (second series), active compounds read low 0.988 | locus YHR094C, strain hxt1, active compounds read low 0.983 | locus YHR129C, strain ARP1, active compounds read low 0.985 | locus YHR200W, strain rpn10, active compounds read low 0.96 | locus YIL066C, strain RNR3, active compounds read low 0.991 | locus YIL073C, strain SPO22, active compounds read low 0.967 | locus YIL125W, strain kgd1, active compounds read low 1 | locus YIR030C, strain dcg1, active compounds read low 0.973 | locus YJL092W, strain hpr5, active compounds read low 0.964 | locus YJL095W, strain BCK1 (second series), active compounds read low 0.962 | [2] 0.962 | locus YJL115W, strain asf1, active compounds read low 0.971 | locus YJL129C, strain trk1, active compounds read low 0.901 | locus YJL134W, strain LCB3, active compounds read low 0.989 | locus YJL154C, strain vps35, active compounds read low 0.977 | locus YJL164C, strain tpk1, active compounds read low 0.946 | locus YJL166W, strain qcr8, active compounds read low 0.956 | locus YJL168C, strain set2, active compounds read low 0.976 | locus YJL187C, strain SWE1 (second series), active compounds read low 0.97 | locus YJL187C, strain SWE1, active compounds read low 0.935 | locus YJR043C, strain POL32, active compounds read low 1.05 | locus YKL009W, strain mrt4, active compounds read low 0.954 | locus YKL068W, active compounds read low 0.985 | locus YKL085W, strain MDH1 (second series), active compounds read low 0.984 | locus YKL085W, strain MDH1, active compounds read low 0.984 | locus YKL160W, strain elf1, active compounds read low 0.908 | locus YKL190W, strain CNB1, active compounds read low 0.993 | locus YKR001C, strain vps1, active compounds read low 0.949 | locus YKR026C, strain gcn3, active compounds read low 0.96 | locus YKR091W, strain srl3, active compounds read low 0.96 | locus YLL001W, strain dnm1, active compounds read low 0.944 | locus YLL026W, active compounds read low 0.962 | locus YLL041C, strain sdh2, active compounds read low 0.971 | locus YLR027C, strain aat2, active compounds read low 0.962 | locus YLR039C, strain RIC1, active compounds read low 0.919 | locus YLR058C, strain SHM2, active compounds read low 0.982 | locus YLR102C, strain apc9, active compounds read low 0.982 | locus YLR221C, strain rsa3, active compounds read low 0.977 | locus YLR258W, strain gsy2, active compounds read low 0.965 | locus YLR268W, strain sec22, active compounds read low 1 | locus YLR330W, strain CHS5, active compounds read low 0.993 | locus YLR342W, strain FKS1, active compounds read low 0.962 | locus YLR357W, strain rsc2, active compounds read low 1 | locus YLR370C, strain arc18, active compounds read low 0.971 | locus YLR371W, strain rom2, active compounds read low 0.983 | locus YLR384C, strain iki3, active compounds read low 0.942 | locus YLR418C, strain cdc73, active compounds read low 0.925 | locus YML016C, strain PPZ1, active compounds read low 0.982 | locus YML032C, strain rad52, active compounds read low 0.987 | locus YML120C, strain ndi1, active compounds read low 0.949 | locus YML124C, strain tub3, active compounds read low 0.98 | locus YMR058W, strain fet3, active compounds read low 0.928 | locus YMR078C, strain ctf18, active compounds read low 0.989 | locus YMR125W, strain sto1, active compounds read low 0.951 | locus YMR129W, active compounds read low 0.958 | locus YMR205C, strain PFK2, active compounds read low 0.896 | locus YMR223W, strain ubp8, active compounds read low 0.97 | locus YMR231W, strain pep5, active compounds read low 0.933 | locus YMR263W, strain SAP30, active compounds read low 0.965 | locus YMR307W, strain GAS1, active compounds read low 1.05 | locus YNL067W, strain RPL9B, active compounds read low 0.978 | locus YNL071W, strain lat1, active compounds read low 0.938 | locus YNL209W, strain ssb2, active compounds read low 0.96 | locus YNL233W, strain BNI4, active compounds read low 0.941 | locus YNL248C, strain rpa49, active compounds read low 0.929 | locus YNL250W, strain rad50, active compounds read low 0.976 | locus YNL271C, strain bni1, active compounds read low 0.982 | locus YNL298W, strain CLA4, active compounds read low 0.983 | locus YNL307C, strain MCK1, active compounds read low 0.956 | locus YNL322C, strain KRE1 (second series), active compounds read low 0.971 | locus YNL322C, strain KRE1, active compounds read low 1.01 | locus YNR049C, strain mso1, active compounds read low 0.969 | locus YNR052C, strain pop2, active compounds read low 0.978 | locus YOL006C, strain TOP1, active compounds read low 1.09 | locus YOL012C, strain htz1 0.94 | locus YOL147C, strain pex11, active compounds read low 0.99 | locus YOR001W, strain rrp6, active compounds read low 0.909 | locus YOR061W, strain CKA2, active compounds read low 1.02 | locus YOR069W, strain VPS5, active compounds read low 0.98 | locus YOR070C, strain gyp1, active compounds read low 0.961 | locus YOR080W, strain dia2, active compounds read low 0.972 | locus YOR083W, strain WHI5, active compounds read low 0.919 | locus YOR106W, strain vam3, active compounds read low 0.869 | locus YOR136W, strain idh2, active compounds read low 0.981 | locus YOR144C, strain elg1, active compounds read low 0.982 | locus YOR184W, strain ser1, active compounds read low 1.04 | locus YOR265W, strain rbl2, active compounds read low 0.964 | locus YOR290C, strain snf2, active compounds read low 0.898 | locus YOR316C, strain cot1, active compounds read low 0.969 | locus YPL078C, strain atp4, active compounds read low 0.942 | locus YPL106C, strain sse1, active compounds read low 0.942 | locus YPL240C, strain hsp82, active compounds read low 0.959 | locus YPL241C, strain CIN2, active compounds read low 0.998 | locus YPR119W, strain clb2, active compounds read low 0.995 | locus YPR141C, strain kar3, active compounds read low 0.987 | locus YPR163C, strain tif3, active compounds read low 0.992 | locus YPR167C, strain met16, active compounds read low 0.979 | strain wtn01, active compounds read low 1.01
active: locus YDR137W, strain rgp1, active compounds read low 0.504 | locus YDR195W, strain ref2 1.34 [resistant] | locus YDR335W, strain msn5, active compounds read low 0.897 | locus YER155C, strain BEM2 (second series), active compounds read low 0.808 | locus YHR142W, strain chs7, active compounds read low 0.869 | locus YLR262C, strain YPT6 (second series), active compounds read low 0.507 | locus YLR320W, strain mms22, active compounds read low 0.853 | locus YOR270C, strain vph1, active compounds read low 0.729 | locus YPL051W, strain arl3, active compounds read low 0.859
